# PubChem BioAssay AID2315 (National Center for Advancing Translational Sciences (NCATS), 2010)
# Out of some 290,000 compounds screened, about 27,000 (9.3%) were called active. No stated cut-off is given here; in the data, active means inhibition mostly above about 28% (no sharp cut-off); inactive means mostly below about 43%. Shown is part of a subset that was picked to be rich in actives.
# Experiment: A qHTS for Small Molecule Inhibitors of Shiga Toxin; further: 0% is about no effect
# Conditions: Vero cells, Shiga toxin protein synthesis inhibition reporter; at 38.7 µM, stronger effect = higher value
row,SMILES,inhibition
1,COc1ccc(CNC(=O)c2c[nH]c3c(OC)cc(OC)cc3c2=O)cc1,-11.7% (inactive)
2,O=C(/C=C/c1cccc([N+](=O)[O-])c1)N1CCN(Cc2ccccc2)CC1,12.7% (inactive)
3,CC1CCCCC1NC(=O)CCS(=O)(=O)c1ccc2c(c1)NC(=O)CO2 (stereo unspecified),49.7% (inactive)
4,COc1cccc(NC(=O)CS(=O)(=O)c2cn(CC(=O)N3CCOCC3)c3ccccc23)c1,-10.3% (inactive)
5,COc1ccc2oc(-c3cccc(NC(=O)CSc4ccc(Cl)cc4)c3)nc2c1,13.6% (inactive)
6,CSCC[C@H](NC(=O)N1CCn2c1nc1ccccc12)C(=O)NC1CCCCC1,21.5% (inactive)
7,COc1ccc(C2CC(c3cccs3)=NN2C(=O)CSc2nnc(N)s2)cc1OC (stereo unspecified),-6.81% (inactive)
8,CCS(=O)(=O)c1cc([N+](=O)[O-])c(Sc2ccccc2N)s1,101% (active)
9,NC(=O)C1CCN(C(=O)COc2cccc3cccnc23)CC1,33.9% (inactive)
10,COc1cc(/C=N/n2c(C)n[nH]c2=S)ccc1OCc1ccccc1,-16.6% (active)
11,COc1cccc(-c2nc(CS(=O)(=O)CC(=O)NCCc3ccc(OC)c(OC)c3)c(C)o2)c1,-8.6% (inactive)
12,CCCCNC(=O)CSc1nnc(-c2ccco2)n1C,-13.5% (inactive)
13,CCCCNC(=O)C1CCC(=O)N1CCc1ccccc1 (stereo unspecified),2.74% (inactive)
14,COc1ccccc1NC(=O)C1CCN(C(=O)c2ccc(C(C)(C)C)cc2)CC1,18.1% (inactive)
15,COc1ccccc1N(CC(=O)Nc1ccccc1C(=O)N1CCCC1)S(C)(=O)=O,-2.57% (inactive)
16,Cc1ccccc1CC1(CO)CCCN(C(=O)c2cc(-c3ccccc3)no2)C1 (stereo unspecified),51% (inactive)
17,COc1cc(/C=C2\CCCc3c2nc2ccccc2c3C(=O)O)cc(Cl)c1O,-3.8% (inactive)
18,Cc1ccccc1C(=O)NC(=S)NC1CC1,24.6% (inactive)
19,COc1ccc(-c2nn(-c3ccccc3)cc2/C=C2/SC(=S)N(CCCC(=O)O)C2=O)c(C)c1,-11.2% (inactive)
20,Cc1cccc(NC(=O)Cn2cc(C(=O)c3ccco3)c3ccccc32)c1,-14.6% (inactive)
21,O=c1oc2cc(O)ccc2cc1-c1ccc(F)cc1,70% (active)
22,COc1nc(NCc2ccc(Cl)cc2)nc(OC)n1,45.3% (inactive)
23,O=C(NCc1cc(F)cc(C(F)(F)F)c1)C1CCC(=O)N(C2CCCC2)C1 (stereo unspecified),40.9% (inactive)
24,O=C(CCS(=O)(=O)c1ccc2c(c1)NC(=O)CS2)NCc1ccccc1Cl,5.67% (inactive)

row,SMILES,inhibition
1,Cc1ccc(Cn2ccc(NC(=O)C3C4CCC(C4)C3C(=O)O)n2)cc1 (stereo unspecified),-3.4% (inactive)
2,Cc1ccc(CSc2nc(-c3ccccc3)c(C#N)c(=O)[nH]2)cc1,22.6% (inactive)
3,O=C(NCCc1c[nH]c2ccccc12)C1CCN(Cc2ccc(Br)cc2)CC1,-4.77% (inactive)
4,CCOc1ccc(/C=N/Nc2nncc(-c3ccccc3)n2)cc1OC,8.48% (inactive)
5,O=C(CC1C(=O)NCCN1Cc1ccc(-c2ccccc2)cc1)NCC1CCOCC1 (stereo unspecified),-14.6% (inactive)
6,COc1ccc(/C=C/C(=O)Nc2ccc(C)cc2)cc1S(=O)(=O)N1CCOCC1,20.7% (inactive)
7,CC1CCN(S(=O)(=O)c2nnc(NC(=O)COc3ccccc3F)s2)CC1,2.6% (inactive)
8,Cc1cnc(NC(=O)CSc2nnc(-c3ccc(Cl)cc3Cl)n2N)s1,20.9% (active)
9,S=C(NCCc1ccccc1)NCC1CCCO1 (stereo unspecified),0% (active)
10,COc1cccc2sc(N(CCCN(C)C)C(=O)CCS(=O)(=O)c3ccccc3)nc12,8.49% (inactive)
11,CCNC(=O)CSc1nc(-c2ccccc2)cs1,74.3% (active)
12,CC(Oc1cc2oc(=O)c3c(c2cc1Cl)CCCC3)C(=O)NCc1ccncc1 (stereo unspecified),-3.65% (inactive)
13,Cc1ccc(-c2csc(NC(=O)c3cnccn3)n2)cc1C,8.33% (inactive)
14,CC(C)n1c(=O)[nH]c2cc(C(=O)Nc3ccccc3)ccc21,-20.3% (inactive)
15,COc1ccc(NC(=O)CN(C)C(=O)CNC(=O)C2CCCCC2)cc1,14.6% (inactive)
16,COc1cccc(C(=O)Nc2nnc(S(=O)(=O)N3CCCCC3)s2)c1,6.87% (inactive)
17,COc1ccc(C(=O)NCc2nnc(SCC(=O)Nc3cccc(OC)c3)o2)cc1,-4.36% (inactive)
18,Cc1ccc2cc(/C=N/Nc3ccc(C(=O)O)cc3)c(Cl)nc2c1,51.3% (active)
19,COCCCNC(=S)NC(=O)c1ccccc1,50.8% (active)
20,CCOc1ccc(CN2CCN(CCCc3ccccc3)C(CCO)C2)cc1 (stereo unspecified),1.09% (inactive)
21,COc1cccc(C(=O)Nc2cccnc2)c1OC,2.65% (inactive)
22,COc1ccc(-c2cn[nH]c2-c2ccc(OC)cc2)cc1,-4.19% (inactive)
23,O=C1C[C@@H](c2ccc3ccccc3c2)N1S(=O)(=O)c1ccccc1[N+](=O)[O-],-7.61% (inactive)
24,Cc1ccc(-n2c(C)cc(C(=O)CN3C(=O)C(=O)N(C4CCCC4)C3=O)c2C)cc1,-11% (inactive)

row,SMILES,inhibition
1,CCOc1c(CNCc2ccc(C(=O)O)cc2)cccc1OC,11.6% (inactive)
2,CCc1nc2nc(C)c(NS(=O)(=O)c3ccc4c(c3)CCCC4)c(=O)n2[nH]1,-6.5% (inactive)
3,CCCCN(CCCC)CCNC(=O)CN1C(=O)COc2ccc(S(=O)(=O)N3CCOCC3)cc21,-2.7% (inactive)
4,COCCCNC(=S)NC(=O)c1ccc([N+](=O)[O-])cc1,34% (active)
5,Cc1ccc(OCC(=O)NC(C)c2ccccc2)cc1C (stereo unspecified),-6.99% (inactive)
6,CCC(=O)NCCc1nc2ccccc2n1CC,-5.67% (inactive)
7,COC(=O)Nc1nc2ccc(Sc3ccccc3)cc2[nH]1,76.6% (active)
8,CC(C)C(=O)Nc1cccc(NC(=O)c2ccc([N+](=O)[O-])cc2Cl)c1,16.6% (inactive)
9,Cc1cccc(NC(=O)CCN2CC(C)CC(C)C2)c1 (stereo unspecified),-6.03% (inactive)
10,CC1CC(C)CN(C(=O)C2CC(=O)N(c3ccc(F)cc3)C2)C1 (stereo unspecified),-7.56% (inactive)
11,O=C(c1ccc2c(c1)OCO2)N1CCN(C(=O)c2ccco2)CC1,17% (inactive)
12,O=C(Cc1ccccn1)c1ccc(O)cc1O,-4.76% (inactive)
13,Cc1cccc(NC(=O)C2CCCN(C(=O)Nc3ccc(F)cc3)C2)c1C (stereo unspecified),1.84% (inactive)
14,O=C(Nc1ccccc1Cl)Nn1cnnc1,14.1% (inactive)
15,Cn1c(=O)c2ccccc2n(CC(=O)Nc2ccc3c(c2)OCCO3)c1=O,-7.05% (inactive)
16,COC(=O)C1=CN(c2ccc(F)c(F)c2)C=C(C(=O)OC)C1c1ccc([N+](=O)[O-])cc1,3.77% (inactive)
17,NC(=O)Nc1ccccc1C(=O)NCCc1ccccc1,83.7% (active)
18,CCc1ccc(OCC(=O)NCC(c2ccc(Cl)cc2)N2CCCCC2)cc1 (stereo unspecified),-3.91% (inactive)
19,Cc1ccc(Cn2ncc3c4sc(C)cc4n(C)c3c2=O)c(C)c1,-2.93% (inactive)
20,O=C(/C=C/c1ccccc1[N+](=O)[O-])NCC1CCCO1 (stereo unspecified),28% (inactive)
21,O=C(O)C1CCN(C(=O)OCc2ccccc2)CC1,80.9% (active)
22,COc1ccc(C(=O)NCCn2nc(C)cc2C)cc1OC1CCN(C(C)=O)CC1,-11.5% (inactive)
23,Cc1nc2ccc(N3CCN(C)CC3)cc2nc1C,41.4% (active)
24,O=Cc1c(NCCc2cccc(F)c2)c2ccccc2[nH]c1=O,-25% (inactive)

row,SMILES,inhibition
1,C=CCn1c(=NC(=O)c2cccs2)sc2cc(NC(C)=O)ccc21,47.4% (active)
2,CCCc1nnc(NC(=O)c2cccs2)s1,39% (inactive)
3,COC(=O)C1(C)CC1(c1ccccc1)c1ccccc1 (stereo unspecified),-7.31% (inactive)
4,COc1cc(/C=N/NC(=O)c2ccccc2)ccc1OS(=O)(=O)c1ccccc1,31% (active)
5,COc1ccc(C(=O)O)cc1S(=O)(=O)NCc1cccnc1,2.47% (inactive)
6,COc1cc(SC)ccc1C(=O)Nc1cc(C)ccn1,71.5% (active)
7,COc1ccc(/C=C(\C#N)C(=O)ONC2=NCCCCC2)cc1,20.9% (inactive)
8,COc1cccc(NC(=S)NC(=O)c2c(Cl)c(C)nn2C)c1,14.4% (active)
9,CCOC(=O)c1ccc(NC(=S)N2CCCC2)cc1,8.67% (inactive)
10,Cc1cccc(NC(=O)NC(=S)NC(=O)c2ccccc2)c1,80.2% (active)
11,O=C(c1ccc(Cl)cc1)n1cnc2ccccc21,-4.02% (inactive)
12,NC(=O)c1sc2nc3c(c(-c4ccccc4)c2c1N)CCC3,-11.8% (inactive)
13,O=C(C1=C(O)C(=O)N(c2ncccn2)C1c1cccs1)c1ccco1 (stereo unspecified),-18.4% (inactive)
14,C=CCSc1nsc(NC(=O)Nc2cccc(C(C)=O)c2)n1,22.6% (inactive)
15,CCN(CC)CCCNC(=O)c1cc(-c2cccc(Cl)c2)on1,-7.26% (inactive)
16,CCCCCNC(=O)C1c2ccccc2Oc2ccccc21,-12.3% (inactive)
17,COc1cccc(OC)c1C(=O)NC(=S)Nc1ccc(N2CCOCC2)c(Cl)c1,44.5% (inactive)
18,O=C(C1CCC1)N1CCN(c2ccccc2)CC1,-2.3% (inactive)
19,COc1ccc(/C=N/NC(=O)c2ccc(Cl)cc2)cc1COC(C)=O,-2.77% (inactive)
20,Cc1cc(C)c(S(=O)(=O)Nc2c(C)n(C)n(-c3ccccc3)c2=O)cc1[N+](=O)[O-],-11.7% (inactive)
21,COc1ccc(/C=N/NC(=O)c2ccccc2)cc1OS(=O)(=O)c1ccccc1,59.1% (active)
22,CCOC(=O)C1(Cc2ccccc2C)CCCN(C(=O)c2ccc(COC)o2)C1 (stereo unspecified),121% (active)
23,Cn1c(CO)cnc1SCc1ccccc1,65.8% (active)
24,N#Cc1cc([N+](=O)[O-])ccc1NCC1CCCO1 (stereo unspecified),-5.89% (inactive)
